Laboratory results reported in PubChem BioAssay AID1053127 (Broad Institute, 2014).
Measured potencies and affinities stand elsewhere.

test: CTGF mRNA reduction under YAP1 overexpression, dose response, mechanism study for YAP1 pathway inhibitor project, DLD1 cells, RT-qPCR, cherry-pick (AID 1053127); conditions: DLD1 YAP1-overexpressing, 24 h; series mostly up to 26 µM; CTGF fold change (delta-delta-Ct), lower = inhibition: at the top concentration;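 active means compounds whose fitted curve of lowered CTGF expression reaches half effect within a set concentration limit; inconclusive means flat moderate drop in CTGF, or unreliable curve fit; inactive means the rest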

CTGF fold change (delta-delta-Ct), lower = inhibition, inactive:
C[C@@H]1CN([C@@H](C)CO)C(=O)c2cc(NC(=O)Nc3ccccc3)ccc2O[C@@H](C)CCCCO[C@@H]1CN(C)C(=O)Nc1ccccc1 1.02 unspecified, COc1ccccc1C#Cc1ccc([C@H]2[C@H](CO)N3CCCCN(C(=O)C4CCC4)C[C@@H]23)cc1 0.643 unspecified, COc1cccc(-c2ccc([C@@H]3[C@@H](C#N)N(C(=O)Cc4ccncc4)[C@@H]3CO)cc2)c1 1.08 unspecified, CCCC#Cc1ccc([C@@H]2[C@@H](C#N)N(C(=O)CN3CCOCC3)[C@H]2CO)cc1 1.04 unspecified [at 23.5 µM], C[C@@H]1CN([C@H](C)CO)C(=O)c2ccccc2-c2ccccc2CO[C@@H]1CN(C)Cc1ccc2c(c1)OCCN2C 0.735 unspecified, CC(C)(C)S(=O)N1Cc2cc(C(=O)NCc3ccc4c(c3)OCO4)nc(-c3cccc(-c4cccc(F)c4)c3)c2[C@@H]1CCO (some centres undefined) 1.09 unspecified, CC(C)(C)[S@](=O)N1Cc2cc(C(=O)NCc3ccccn3)nc(-c3cccc(-c4ccccc4F)c3)c2[C@@H]1CCO 1.52 unspecified, O=C(c1cccc(F)c1)N1CCCCN2[C@@H](CO)[C@H](c3ccc(C#CC4(O)CCCC4)cc3)[C@@H]2C1 0.713 unspecified, CCS(=O)(=O)Nc1ccc2c(c1)C(=O)N(C)[C@H]1CC[C@H](CC(=O)N3CCN(C)CC3)O[C@H]1CO2 1.29 unspecified, CC(C)NC(=O)N[C@@H]1CC[C@H](CC(=O)NCCCN(C)C)O[C@@H]1CO 1.4 unspecified, CC(=O)N1CCCCN2[C@@H](CO)[C@H](c3ccc(-c4ccccc4)cc3)[C@@H]2C1 0.666 unspecified, CCCNC(=O)N1[C@H](C#N)[C@@H](c2ccc(C#Cc3cccc(F)c3)cc2)[C@@H]1CO 3.14 unspecified, COCC(=O)N1CC(=O)N2[C@H](CO)[C@@H](c3ccc(C#CC4CC4)cc3)[C@H]2C1 0.911 unspecified, C[C@H](CO)N1C[C@H](C)[C@@H](CN(C)S(=O)(=O)c2ccc([N+](=O)[O-])cc2)OCc2ccccc2-c2c(n(C)c3ccccc23)C1=O 1.01 unspecified, COc1ccc(NC(=O)N2CCCCN3[C@@H](CO)[C@H](c4ccc(-c5ccccc5F)cc4)[C@@H]3C2)cc1 1.16 unspecified, COc1ccccc1S(=O)(=O)N1CC[C@@H]2[C@H]1c1cc(-c3cccc(C#N)c3)ccc1N(C)[C@H]2CO 0.771 unspecified [at 23.5 µM], COc1ccc2c3c([nH]c2c1)[C@H](CO)NCC31CCN(C(=O)Cc2cccnc2)CC1 1.14 unspecified, COc1ccc(CN(C)C[C@H]2Oc3ccc(NC(=O)Nc4ccc5c(c4)OCO5)cc3CC(=O)N([C@@H](C)CO)C[C@H]2C)cc1 0.62 unspecified, CC(C)(C)[S@](=O)N1Cc2cc(C(=O)NCCc3ccncc3)nc(-c3cccc(-c4cccc(C#N)c4)c3)c2[C@@H]1CCO 1.03 unspecified, Cc1ccc(S(=O)(=O)Nc2ccc3c(c2)CC(=O)N([C@H](C)CO)C[C@@H](C)[C@@H](CN(C)S(=O)(=O)c2ccccc2)O3)cc1 0.863 unspecified, C[C@H]1CN([C@@H](C)CO)C(=O)c2cccc(NC(=O)c3nc4ccccc4s3)c2O[C@@H]1CN(C)C(=O)Nc1ccc2c(c1)OCO2 0.677 unspecified, Cc1ccc(S(=O)(=O)N2CC[C@@H]3[C@H]2c2cc(-c4cccc(C(=O)N(C)C)c4)ccc2N[C@@H]3CO)cc1 2.06 unspecified [at 23.5 µM], COc1ccc(S(=O)(=O)Nc2ccc3c(c2)C(=O)N([C@@H](C)CO)C[C@H](C)[C@@H](CN(C)S(=O)(=O)c2ccc(Cl)cc2)OCCCC[C@@H](C)O3)cc1 1.31 unspecified, O=C(Nc1cccc(F)c1)N1CCCCN2[C@H](C1)[C@H](c1ccc(C#Cc3cccnc3)cc1)[C@@H]2CO 0.942 unspecified, C/C=C/c1cccc(-c2nc(C(=O)Nc3nccs3)cc3c2[C@@H](CCO)N(C(=O)NC(C)C)C3)c1 1.23 unspecified, COc1ccc2c3c(n(C)c2c1)[C@@H](CO)N(Cc1ccncc1)CC31CN(C(=O)Nc2cccc(F)c2)C1 1.12 unspecified, C[C@@H]1CN([C@H](C)CO)C(=O)c2ccccc2-c2ccccc2CO[C@@H]1CN(C)Cc1cccc2c1OCCCO2 0.917 unspecified, Cc1ccc(S(=O)(=O)N2CC[C@H]3[C@H](CO)Nc4ccc(-c5cccc(C(=O)N(C)C)c5)cc4[C@H]32)cc1 1.09 unspecified, COc1ccc(NC(=O)N(C)C[C@H]2Oc3c(NC(=O)CCCCCC(=O)Nc4ccccc4N)cccc3C(=O)N([C@H](C)CO)C[C@@H]2C)cc1 1.07 unspecified [at 23.5 µM], NCC[C@H]1CC[C@@H](NC(=O)NC2CCCCC2)[C@H](CO)O1 1.29 unspecified, CCC(=O)N1C[C@H](C)[C@@H](OC)CN(C)C(=O)c2cc(NC(=O)Nc3ccc(Cl)cc3)ccc2OC[C@@H]1C 1.62 unspecified, CN1C(=O)c2cc(NC(=O)Cc3cccs3)ccc2OC[C@@H]2O[C@@H](CC(=O)NCCc3ccncc3)CC[C@H]21 0.98 unspecified [at 23.5 µM], C[C@H]1CN([C@@H](C)CO)C(=O)c2cccc(NC(=O)c3ccc(-c4nccs4)cc3)c2O[C@@H]1CN(C)C(=O)Nc1ccc(C(F)(F)F)cc1 0.52 unspecified, CN1CCN(C(=O)C[C@@H]2CC[C@H]3[C@@H](COc4ccc(NC(=O)C5CCOCC5)cc4C(=O)N3C)O2)CC1 1.25 unspecified, O=S(=O)(c1ccccc1)N1CCCCN2[C@H](C1)[C@@H](c1ccc(C#CC3CCCC3)cc1)[C@@H]2CO 0.946 unspecified, C[C@@H]1CN([C@@H](C)CO)C(=O)c2cc(C#Cc3ccccc3)cnc2O[C@@H]1CN(C)C(=O)c1ccccc1 1.05 unspecified, C[C@@H]1CN([C@H](C)CO)S(=O)(=O)c2ccc(C#Cc3ccccc3F)cc2O[C@@H]1CN(C)C(=O)Cc1cccnc1 0.807 unspecified, N#Cc1cccc(-c2ccc3c(c2)[C@@H]2[C@@H](CCN2S(=O)(=O)c2ccc(F)cc2)[C@H](CO)N3)c1 1.06 unspecified, O=C(Nc1ccc2c(c1)[C@H]1C[C@@H](CC(=O)N3CCc4ccccc4C3)O[C@@H](CO)[C@H]1O2)c1ccc2c(c1)OCO2 0.836 unspecified
